Compounds without any hit were thinned out: in the full panel of roughly 83,000, 20% have a hit.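 Testing used 96-well plates and a 48-hour single-concentration exposure. Example: -40 means 40% of the starting cells died.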 The source made the active and inactive calls. How the source made its calls: active means growth percent below 10; inactive means the rest.
Legend:
Experiment in all cases: NCI-60 one-dose screen, 48 h (100 = growth as untreated, 0 = no growth, -100 = all killed)
Conditions in all cases: 10 µM unless noted
NCI-H23 lung = system: NCI-H23 lung
NCI-H226 lung = system: NCI-H226 lung
NCI-H322M lung = system: NCI-H322M lung
HOP-62 NSCLC = system: HOP-62 NSCLC
NCI-H460 lung = system: NCI-H460 lung
HOP-92 NSCLC = system: HOP-92 NSCLC
NCI-H522 lung = system: NCI-H522 lung
A549/ATCC NSCLC = system: A549/ATCC NSCLC
786-0 renal = system: 786-0 renal
COLO 205 colon = system: COLO 205 colon
DU-145 prostate = system: DU-145 prostate
K-562 leukemia = system: K-562 leukemia
MALME-3M melanoma = system: MALME-3M melanoma
MDA-MB-231 breast = system: MDA-MB-231 breast
SF-268 CNS = system: SF-268 CNS
SF-295 CNS = system: SF-295 CNS
SF-539 CNS = system: SF-539 CNS
UACC-257 melanoma = system: UACC-257 melanoma
M14 melanoma = system: M14 melanoma

Measured: growth

COC(=O)Nc1ccc(NC(=O)OC)cc1
inactive: NCI-H23 lung 97.6% | NCI-H226 lung 96.7% | NCI-H322M lung 100% | HOP-62 NSCLC 77.7% | NCI-H460 lung 106% | HOP-92 NSCLC 84.7% | NCI-H522 lung 73.6% | A549/ATCC NSCLC 69.7% | 786-0 renal 93.3% | COLO 205 colon 111% | DU-145 prostate 110% | K-562 leukemia 103% | MALME-3M melanoma 105% | MDA-MB-231 breast 120% | SF-268 CNS 103% | SF-295 CNS 99.7% | SF-539 CNS 106% | UACC-257 melanoma 66.3% | M14 melanoma 83.7%

CCOC(=O)c1c(O)cc(-c2ccccc2)cc1-c1sc(N(C)Cc2ccccc2)nc1Cl
active: 786-0 renal -97.1% | M14 melanoma -85%
inactive: NCI-H23 lung 98.7% | NCI-H226 lung 94% | NCI-H322M lung 106% | HOP-62 NSCLC 104% | NCI-H460 lung 102% | HOP-92 NSCLC 91.3% | NCI-H522 lung 86.4% | A549/ATCC NSCLC 98.8% | COLO 205 colon 106% | DU-145 prostate 108% | K-562 leukemia 93.4% | MALME-3M melanoma 100% | MDA-MB-231 breast 103% | SF-268 CNS 95.8% | SF-295 CNS 99.6% | SF-539 CNS 97% | UACC-257 melanoma 96.1%

Fc1ccccc1CSc1ncnc2nc[nH]c12
inactive: NCI-H23 lung 110% | NCI-H226 lung 109% | NCI-H322M lung 131% | HOP-62 NSCLC 93.4% | NCI-H460 lung 97.8% | HOP-92 NSCLC 122% | NCI-H522 lung 54% | A549/ATCC NSCLC 104% | 786-0 renal 106% | COLO 205 colon 103% | DU-145 prostate 120% | K-562 leukemia 99.6% | MALME-3M melanoma 129% | MDA-MB-231 breast 106% | SF-268 CNS 109% | SF-295 CNS 107% | SF-539 CNS 89.6% | UACC-257 melanoma 61.3% | M14 melanoma 108%

Clc1cc(Cl)cc(N2N=C(c3cccc(Nc4ccncc4)c3)CC2c2ccccc2)c1 (centres undefined)
active: NCI-H460 lung -76.1% | COLO 205 colon -49.7% | K-562 leukemia 0.584% | SF-295 CNS 9.59%
inactive: NCI-H23 lung 82.8% | NCI-H226 lung 93.1% | NCI-H322M lung 78% | HOP-62 NSCLC 43.6% | HOP-92 NSCLC 55.7% | NCI-H522 lung 65.2% | A549/ATCC NSCLC 45.5% | 786-0 renal 86.3% | DU-145 prostate 35.7% | MALME-3M melanoma 32.7% | MDA-MB-231 breast 58.1% | SF-268 CNS 84.3% | SF-539 CNS 80.9% | UACC-257 melanoma 84.7% | M14 melanoma 64.1%

COc1ccc(/C=N/NC(=O)c2cccc3cc[nH]c23)cc1O
active: NCI-H460 lung 7.44% | SF-295 CNS -20.3% | SF-539 CNS -18.8% | M14 melanoma 0.307%
inactive: NCI-H23 lung 55.7% | NCI-H226 lung 90.4% | NCI-H322M lung 49.8% | HOP-62 NSCLC 36.3% | HOP-92 NSCLC 57.2% | NCI-H522 lung 54.8% | A549/ATCC NSCLC 50.5% | 786-0 renal 30.9% | COLO 205 colon 55.7% | DU-145 prostate 28.3% | K-562 leukemia 27.8% | MALME-3M melanoma 43% | MDA-MB-231 breast 55.2% | SF-268 CNS 53% | UACC-257 melanoma 47.3%

COc1cc(-c2nc3sccn3c2-c2ccnc(NCCNS(=O)(=O)c3ccc(F)cc3)n2)ccc1F
active: NCI-H226 lung 3.23% | NCI-H522 lung -6.6% | A549/ATCC NSCLC 5.95% | COLO 205 colon 5.45% | K-562 leukemia 5.81% | MALME-3M melanoma -34.2% | SF-295 CNS 4.27% | UACC-257 melanoma -12.7% | M14 melanoma 9.49%
inactive: NCI-H23 lung 13% | NCI-H322M lung 29.7% | HOP-62 NSCLC 32.3% | NCI-H460 lung 13.6% | HOP-92 NSCLC 18.8% | 786-0 renal 30.9% | DU-145 prostate 19.6% | MDA-MB-231 breast 22.3% | SF-268 CNS 19% | SF-539 CNS 31.2%

CCOC(=O)C1CC(=O)c2cc(OC)c(OC)cc2C1 (centres undefined)
inactive: NCI-H23 lung 101% | NCI-H226 lung 92.6% | NCI-H322M lung 123% | HOP-62 NSCLC 96% | NCI-H460 lung 110% | HOP-92 NSCLC 84% | NCI-H522 lung 84.9% | A549/ATCC NSCLC 100% | 786-0 renal 96.2% | COLO 205 colon 127% | DU-145 prostate 111% | K-562 leukemia 88% | MALME-3M melanoma 132% | MDA-MB-231 breast 110% | SF-268 CNS 102% | SF-295 CNS 98.1% | SF-539 CNS 100% | UACC-257 melanoma 87.7% | M14 melanoma 87.8%

Nc1ncc(C#Cc2cncc(NC(=O)c3cccc(C(F)(F)F)c3)c2)c2cccnc12
active: K-562 leukemia 7.45% | MALME-3M melanoma -6.22%
inactive: NCI-H23 lung 30.4% | NCI-H226 lung 39.2% | NCI-H322M lung 81% | HOP-62 NSCLC 52.8% | NCI-H460 lung 12.3% | HOP-92 NSCLC 65.6% | NCI-H522 lung 67.2% | A549/ATCC NSCLC 31.8% | 786-0 renal 63.9% | COLO 205 colon 47% | DU-145 prostate 43.7% | MDA-MB-231 breast 36% | SF-268 CNS 58.4% | SF-295 CNS 61.2% | SF-539 CNS 43.8% | UACC-257 melanoma 71.7% | M14 melanoma 18.2%

O=S(=O)(NCCNc1nccc(-c2c(-c3cccc(F)c3)nc3occn23)n1)c1cccc2ccccc12
inactive: NCI-H23 lung 75.8% | NCI-H226 lung 53.6% | NCI-H322M lung 74.8% | HOP-62 NSCLC 71% | NCI-H460 lung 58.2% | HOP-92 NSCLC 47% | NCI-H522 lung 46.2% | A549/ATCC NSCLC 44.1% | 786-0 renal 48% | COLO 205 colon 40.7% | DU-145 prostate 53.3% | K-562 leukemia 19% | MALME-3M melanoma 56.1% | MDA-MB-231 breast 58.5% | SF-268 CNS 38.6% | SF-295 CNS 58.6% | SF-539 CNS 96.7% | UACC-257 melanoma 77.4% | M14 melanoma 54.8%

CCNC(=O)c1[nH]cc(-c2ccc(OC)cc2)c1-c1cc(OC)cc(OC)c1
inactive: NCI-H23 lung 91.9% | NCI-H226 lung 88.7% | NCI-H322M lung 97.7% | HOP-62 NSCLC 97.5% | NCI-H460 lung 99% | HOP-92 NSCLC 72.9% | NCI-H522 lung 62.6% | A549/ATCC NSCLC 91.3% | 786-0 renal 95.6% | COLO 205 colon 105% | DU-145 prostate 108% | K-562 leukemia 45.1% | MALME-3M melanoma 93% | MDA-MB-231 breast 82.1% | SF-268 CNS 96.7% | SF-295 CNS 96.7% | SF-539 CNS 99.2% | UACC-257 melanoma 103% | M14 melanoma 95.8%

Clc1ccc(N2N=C(c3cccc(Nc4ccncc4)c3)CC2c2ccccc2)cc1 (centres undefined)
active: M14 melanoma -55.4%
inactive: NCI-H23 lung 92.6% | NCI-H226 lung 94.5% | NCI-H322M lung 92.7% | HOP-62 NSCLC 92.2% | NCI-H460 lung 98.9% | HOP-92 NSCLC 67.7% | NCI-H522 lung 80.4% | A549/ATCC NSCLC 93.9% | 786-0 renal 10.9% | COLO 205 colon 73.1% | DU-145 prostate 100% | K-562 leukemia 46% | MALME-3M melanoma 93.5% | MDA-MB-231 breast 93.2% | SF-268 CNS 78.1% | SF-295 CNS 102% | SF-539 CNS 86% | UACC-257 melanoma 101%

O=c1[nH]nc(-c2ccc(Cl)cc2)cc1Cc1cccc([N+](=O)[O-])c1
inactive: NCI-H23 lung 104% | NCI-H226 lung 91.9% | NCI-H322M lung 119% | HOP-62 NSCLC 96.3% | NCI-H460 lung 99.9% | HOP-92 NSCLC 44.2% | NCI-H522 lung 90.6% | A549/ATCC NSCLC 81.9% | 786-0 renal 103% | COLO 205 colon 101% | DU-145 prostate 98.7% | K-562 leukemia 94.2% | MALME-3M melanoma 119% | MDA-MB-231 breast 72.6% | SF-268 CNS 95.4% | SF-295 CNS 92.4% | SF-539 CNS 98.5% | UACC-257 melanoma 97% | M14 melanoma 107%

Cc1cccc(Oc2ccc(Nc3ncnc4ccc(NC(=O)CN(C)C)cc34)cc2Cl)c1
inactive: NCI-H23 lung 78.4% | NCI-H226 lung 93.1% | NCI-H322M lung 17.4% | HOP-62 NSCLC 59.3% | HOP-92 NSCLC 23.5% | NCI-H522 lung 30% | A549/ATCC NSCLC 40.4% | 786-0 renal 47.9% | DU-145 prostate 34.5% | MALME-3M melanoma 25.9% | MDA-MB-231 breast 41.1% | SF-268 CNS 54.8% | SF-295 CNS 58.4% | SF-539 CNS 59.9% | UACC-257 melanoma 81.8%
active: NCI-H460 lung 0.249% | COLO 205 colon -15.8% | K-562 leukemia -8.94% | M14 melanoma -77.1%

O=C(O)C(/C=C/c1ccco1)=N\Nc1nc(-c2ccc(Cl)cc2)cs1
inactive: NCI-H23 lung 57.7% | NCI-H226 lung 84% | NCI-H322M lung 68.5% | HOP-62 NSCLC 46.4% | NCI-H460 lung 37.6% | HOP-92 NSCLC 51.8% | NCI-H522 lung 39.4% | A549/ATCC NSCLC 51.4% | 786-0 renal 51.8% | COLO 205 colon 94.6% | DU-145 prostate 70.1% | K-562 leukemia 65.7% | MALME-3M melanoma 79% | MDA-MB-231 breast 84.8% | SF-268 CNS 50.9% | SF-295 CNS 27.8% | SF-539 CNS 43.4% | UACC-257 melanoma 72.2% | M14 melanoma 43.7%

COc1cnccc1-c1nc2ccc3[nH]ncc3c2c2c1CCCC2
inactive: NCI-H23 lung 67.1% | NCI-H226 lung 67% | NCI-H322M lung 67.1% | HOP-62 NSCLC 61% | NCI-H460 lung 44.7% | HOP-92 NSCLC 69.2% | NCI-H522 lung 30.6% | A549/ATCC NSCLC 47.6% | 786-0 renal 49% | COLO 205 colon 55.3% | DU-145 prostate 62.7% | K-562 leukemia 42.2% | MALME-3M melanoma 73.8% | MDA-MB-231 breast 68.2% | SF-268 CNS 61.3% | SF-295 CNS 60.5% | SF-539 CNS 35.7% | UACC-257 melanoma 87.5% | M14 melanoma 46.3%

COc1cc(/C=C/C(=O)c2c(C)oc3nc[nH]c(=O)c23)ccc1O
inactive: NCI-H23 lung 98.7% | NCI-H226 lung 102% | NCI-H322M lung 98.3% | HOP-62 NSCLC 93.9% | NCI-H460 lung 103% | HOP-92 NSCLC 116% | NCI-H522 lung 101% | A549/ATCC NSCLC 101% | 786-0 renal 102% | COLO 205 colon 102% | DU-145 prostate 116% | K-562 leukemia 111% | MALME-3M melanoma 103% | MDA-MB-231 breast 106% | SF-268 CNS 99.6% | SF-295 CNS 99.3% | SF-539 CNS 97.5% | UACC-257 melanoma 96.6% | M14 melanoma 99.6%

Reference: PubChem BioAssay (NCI)
